# According to the supplement of paper PMC12636033:
# ± gives the standard deviation of the averaged measurements. The full ranking holds about 33,000 sequences; the median of “E-score (rank enrichment, -0.5 to 0.5)” is about -0.0028, and the highest 2% start at about 0.23. Only a selection was taken, and the highest values are over-represented in it overall.
# Tested on: 2Sb-muMax20 (muMax20 with two 1,3-bis(methyl)benzene Cys staples, A13C/A17C and Q88C/A92C, C-terminal Lys)
# Assay: PBM 8-mer E-score (E-score (rank enrichment, -0.5 to 0.5)); higher = stronger preferential binding
# Experimental: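 Protein binding microarray (universal PBM chip covering all 10-mers in fixed probe flanks) with chemically synthesized human Max(13-93) bHLH-LZ analogs (not full-length Max) bearing noncanonical residues (hArg, Tha, Aib, Nle at 65) and aromatic Cys staples. Read-out per 8-mer (and its reverse complement): E-score (rank-based enrichment, -0.5 to 0.5) and Z-score of median probe intensity.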
row,Sequence,PBM 8-mer E-score
1,AGCTTCTC,0.245 ± 0.00095
2,ACGTGCAT,0.199 ± 0.0073
3,ACAATTAC,0.194 ± 0.031
4,AAGACACA,0.0534 ± 0.033
5,CAAATTCG,0.000655 ± 0.064
6,ACATATCG,0.0421 ± 0.053
7,AAGGGGCT,0.276 ± 0.0072
8,CATATGGA,0.0953 ± 0.063
9,AATTTCGT,0.0796 ± 0.033
10,ACCCAAGA,0.0956 ± 0.071
11,AATTAATA,0.217 ± 0.011
12,GTTCGCTA,-0.0331 ± 0.033
13,ACTGAGCC,-0.209 ± 0.022
14,ATCATAAT,0.232 ± 0.024
15,GGGCGACC,-0.0448 ± 0.029
16,CTTAATGC,0.234 ± 0.011
17,CGTAACAG,0.177 ± 0.013
18,AAGCGCTA,-0.041 ± 0.0066
19,AATCCCAT,0.185 ± 0.057
20,CACTATAA,-0.0514 ± 0.028
21,ACTTGCGG,-0.169 ± 0.047
22,AAGTTCGG,-0.224 ± 0.029
23,CTCTTAAG,-0.0478 ± 0.022

row,Sequence,PBM 8-mer E-score
1,CTCCCCAG,0.162 ± 0.085
2,CCGAGAGC,-0.304 ± 0.02
3,AATAGCAA,0.106 ± 0.11
4,ACTCCCAA,0.141 ± 0.025
5,CCACCCCG,0.0359 ± 0.026
6,GAATAGAC,0.00351 ± 0.056
7,GATTGTAC,0.051 ± 0.031
8,GATGAATA,0.246 ± 0.059
9,ATATATCC,0.24 ± 0.015
10,AAACGACG,0.0001 ± 0.01
11,GGCCACAA,-0.0539 ± 0.0061
12,ATAATTAC,0.276 ± 0.0099
13,CATGATTC,0.0849 ± 0.046
14,ACCCAAAT,0.277 ± 0.028
15,CAACCCCC,-0.167 ± 0.046
16,ATGAAGGA,0.0372 ± 0.02
17,CTGTAGAA,0.0722 ± 0.0078
18,ATAATGTG,0.159 ± 0.037
19,CCTCGACG,-0.141 ± 0.026
20,ATGCATCA,0.332 ± 0.0056
21,CCTGTTAA,0.0396 ± 0.043
22,GTTAACTA,0.207 ± 0.1
23,CGCCCCCA,-0.0972 ± 0.11

row,Sequence,PBM 8-mer E-score
1,ATATATCA,0.18 ± 0.048
2,TCGCAGCA,-0.185 ± 0.015
3,GGAAACAA,0.133 ± 0.078
4,AGAAATGG,0.251 ± 0.033
5,AAGCAATC,0.256 ± 0.026
6,CGAAATTA,-0.0924 ± 0.033
7,GTGGGGAA,0.293 ± 0.012
8,ACTATAGA,0.118 ± 0.11
9,CATCGTTC,-0.12 ± 0.012
10,AGTCATTG,0.264 ± 0.034
11,ATGTAGAG,0.0764 ± 0.027
12,CCTACAAG,-0.0983 ± 0.063
13,CGCTGTTC,-0.0947 ± 0.036
14,AATAGTTC,0.0849 ± 0.052
15,AATTAAGT,0.24 ± 0.005
16,AAGTATAA,0.196 ± 0.052
17,CAACCTGA,-0.0727 ± 0.068
18,CCGTGTTA,0.0249 ± 0.014
19,GCGGGACA,-0.0586 ± 0.068
20,ACGTGTTA,0.269 ± 0.0048
21,CCTTTATA,0.0289 ± 0.054
22,ATTGATGC,0.125 ± 0.018
23,AAAAATAA,0.0834 ± 0.061

row,Sequence,PBM 8-mer E-score
1,ATGGGGCC,-0.148 ± 0.097
2,AACCTATA,0.0842 ± 0.034
3,ATTGGGCC,-0.04 ± 0.093
4,AATGTACG,0.115 ± 0.053
5,CCCCGGCG,-0.233 ± 0.056
6,ATGGTTAC,-0.0452 ± 0.019
7,ATATGGGC,0.192 ± 0.062
8,CCGTATGA,-0.0951 ± 0.073
9,ACCGTGAG,-0.24 ± 0.025
10,AACGTGGG,0.196 ± 0.0051
11,CACACCTC,0.11 ± 0.0036
12,TCCGTCGA,-0.0858 ± 0.034
13,CGGTATAA,0.127 ± 0.043
14,ACACCGTA,0.0971 ± 0.049
15,ACCACCCA,0.073 ± 0.062
16,AATTTGGA,0.0432 ± 0.015
17,TCCCCAAA,0.372 ± 0.029
18,AATGCAAC,0.0741 ± 0.045
19,TGCTAGCA,0.245 ± 0.069
20,GATTGCGA,-0.103 ± 0.03
21,CCCACCCC,0.307 ± 0.058
22,GTAAAGTA,0.262 ± 0.032
23,ACTAGTAA,0.231 ± 0.036

row,Sequence,PBM 8-mer E-score
1,CAGGTAGG,0.0772 ± 0.037
2,AATACGCT,0.188 ± 0.045
3,GTGCGAAC,-0.083 ± 0.0049
4,CCTGAAAC,-0.0931 ± 0.062
5,CCCCAACC,0.131 ± 0.087
6,ACACGCGG,0.145 ± 0.026
7,GCATGTGA,0.159 ± 0.02
8,ATTAAATA,0.208 ± 0.023
9,CATGTTTA,0.239 ± 0.024
10,ATGTTTAC,0.195 ± 0.0024
11,CTTGCTGA,-0.0397 ± 0.039
12,ATGGCCAC,-0.0293 ± 0.011
13,ACGTGAAA,0.238 ± 0.035
14,CCTCAGCC,-0.0948 ± 0.096
15,TGCGCGAA,0.146 ± 0.011
16,CGGGAGGC,-0.24 ± 0.032
17,CCAGTAGA,-0.0423 ± 0.068
18,CGGATGTA,-0.172 ± 0.005
19,ATACAAAA,0.296 ± 0.014
20,GACAGGGA,-0.156 ± 0.072
